In the library only some 2.3% were active in any assay of this set; here they are far more common.
ZTA counter: blocks Epstein-Barr virus ZTA, an EBNA-1 counter-screen; hit rate 0.15% among 320,000; inhibition, % at 11 µM; ZTA-DNA binding, fluorescence polarization; in the data active = inhibition above about 33%
Target sequence (P03206 whole entry, looked up): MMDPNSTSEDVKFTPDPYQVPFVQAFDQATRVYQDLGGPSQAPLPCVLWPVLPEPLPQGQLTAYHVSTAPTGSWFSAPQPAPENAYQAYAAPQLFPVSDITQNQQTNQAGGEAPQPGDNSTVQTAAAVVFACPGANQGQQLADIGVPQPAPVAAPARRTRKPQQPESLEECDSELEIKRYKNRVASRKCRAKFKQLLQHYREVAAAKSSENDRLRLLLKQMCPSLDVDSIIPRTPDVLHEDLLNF
MsrA inhibitor: bovine MsrA enzyme inhibitors, primary screen, biochemical, absorbance, HTS | Methionine sulfoxide reductase A (Bos taurus) | purified bovine MsrA, absorbance read-out | inhibition, % at 15.5 µM | hit rate 0.75% among 360,000 | AID 651718, 2012;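 also: 0% = vehicle wells with enzyme and 100% = reference inhibitor wells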
PP5 primary: PP5 phosphatase inhibitors, primary screen, biochemical, fluorescence. Serine/threonine-protein phosphatase 5 (Homo sapiens), P53041. purified PP5c, OMFP substrate fluorescence. inhibition, % at 6.7 µM. hit rate 0.18% among 320,000. AID 1987, 2009;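 active = inhibition above the campaign's mean inhibition across all tested compounds plus 3 SD, cut at about 9.5% in these data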;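 also: 0% = DMSO only and 100% = 100 µM cantharidin control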
PP1 counter: PP1-alpha phosphatase inhibitors, primary screen, counter-screen for PP5 inhibitor project, biochemical, fluorescence, OMFP substrate, single point; Serine/threonine-protein phosphatase PP1-alpha catalytic subunit (Homo sapiens), P62136; purified PP1alpha; inhibition, % at 6.7 µM; hit rate 0.9% among 320,000;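 active = inhibition above the mean inhibition of all tested compounds plus 3 SD, computed separately for each screening campaign, cut at about 15% in these data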
Target sequence (P62136 whole entry, looked up): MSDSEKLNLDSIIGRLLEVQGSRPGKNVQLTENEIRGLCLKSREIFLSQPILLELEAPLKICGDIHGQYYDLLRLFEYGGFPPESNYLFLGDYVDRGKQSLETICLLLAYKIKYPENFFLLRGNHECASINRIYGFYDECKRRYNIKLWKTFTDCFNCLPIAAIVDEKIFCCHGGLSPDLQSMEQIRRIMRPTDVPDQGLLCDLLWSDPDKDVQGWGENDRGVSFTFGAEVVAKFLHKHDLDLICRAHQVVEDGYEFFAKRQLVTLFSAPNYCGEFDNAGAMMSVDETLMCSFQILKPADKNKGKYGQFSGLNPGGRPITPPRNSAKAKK
EBNA-1 inhibitor: EBNA-1 DNA-binding inhibitors, primary screen, biochemical, fluorescence polarization; inhibition, % at 14.8 µM; hit rate 0.34% among 300,000; in the data active = inhibition above about 28%
bovine MsrA act: bovine MsrA enzyme activators, primary screen, biochemical, absorbance, HTS | Methionine sulfoxide reductase A (Bos taurus) | purified bovine MsrA, absorbance read-out | hit rate 0.3% among 360,000 | activation, % at 10.6 µM; in the data active = activation above about 7.5%;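 also: 0% = vehicle and 100% = reference activator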
MsrA conf: bovine MsrA inhibitors, retest, confirmation, biochemical, absorbance, HTS. hit rate 41% among 2,300. AID 651822, 2012. inhibition, % at 15.5 µM. purified bovine MsrA, absorbance read-out. shares compounds with MsrA inhibitor;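 also: coupled to thioredoxin reductase with NADPH and selenocystamine and DMSO as substrate; 0% = vehicle only and 100% = full effect of reference inhibitor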
An asterisk follows results filed as active; nt = no result given. Rule as the data show it, unless noted: active = inhibition above about 4.5%; inactive = the rest.

SMILES	ZTA counter	MsrA inhibitor	PP5 primary	PP1 counter	EBNA-1 inhibitor	bovine MsrA act	MsrA conf
CC(=O)c1ccc(N2CCN(C(=O)c3ccc4c(c3)OCO4)CC2)cc1	10.0	4.8*	1.5	0.9	-1.1	-7.6	4.0
Cn1cc(S(=O)(=O)c2ccccc2)c(=O)c2cc(Cl)ccc21	2.9	0.1	0.3	-1.8	-14.4	-6.3	nt
CC1(C)CC(=O)c2sc(NS(=O)(=O)c3ccc([N+](=O)[O-])cc3)nc2C1	1.7	6.3*	2.3	0.5	-1.7	-2.3	3.7
COc1cc2oc(-c3ccc(O)cc3)cc(=O)c2c(O)c1OC	-0.4	3.7	8.0	-0.8	-8.0	-4.6	nt
CCOC(=O)[C@]12CCC=C1N(Cc1cccc3ccccc13)C(=O)[C@H](CC(=O)N1CCN(C(=O)C3CC3)CC1)C2	nt	-0.1	nt	nt	nt	-3.7	nt
CNC(=O)c1cc2ccc(OC)cc2oc1=O	2.9	5.2*	0.8	-0.5	-1.4	-4.3	5.7*
O=C(C1=C(O)C(=O)N(CCCn2ccnc2)C1c1cccc(Br)c1)c1ccco1 (configuration not stated)	-1.0	13.2*	-0.4	47.1*	-8.9	-6.3	7.8*
COc1ccc(/C=N/Nc2ccccn2)cc1O	-6.7	6.1*	2.2	-1.1	-9.4	-5.1	3.4
CCC(CC)=NNc1ccc(S(N)(=O)=O)cc1[N+](=O)[O-]	-3.5	-0.2	-0.7	-0.2	-0.4	-0.9	nt
C/C(=N/O)c1cc(C(C)(C)C)c(O)c(C(C)(C)C)c1	-5.0	11.9*	2.3	0.9	-0.7	-7.0	11.4*
CCCNC(=O)Cn1nc(C)n2c(cc3cc(F)ccc32)c1=O	nt	0.7	nt	nt	nt	-2.3	nt
Cc1ccc(C)c(/C(O)=C2\C(=O)C(=O)N(CCCN3CCOCC3)C2c2cccnc2)c1 (configuration not stated)	nt	15.9*	nt	nt	nt	-5.3	0.4
COc1ccc(/C(C)=N/NC(=O)CNC(=O)Cc2ccccc2)c(OC)c1	18.5	-0.3	0.1	-4.9	0.9	-1.8	nt
Cc1ccccc1N=C1c2ccccc2C(=O)C1[N+](=O)[O-] (configuration not stated)	6.7	5.8*	0.5	-1.7	9.6	-1.9	4.0
CC(=O)Nc1ccc(NC(=O)CCc2nc3sc4c(c3c(=O)[nH]2)CCCC4)cc1	10.9	0.6	0.6	-4.2	6.2	-3.9	nt
O=C(Nc1nc2cc3c(cc2s1)OCO3)C1=COCCO1	-10.6	5.2*	-1.3	-1.2	-1.4	-4.7	2.4
C/C(=N\O)C(C)/[N+]([O-])=C/c1nc(C)c(C)n1O (configuration not stated)	-11.4	5.2*	4.0	-4.1	-23.9	-10.8	3.8
COc1ccc(/C([O-])=C(/C(=S)Nc2ccc(C)c(C)c2)n2c[n+](C)c3ccccc32)cc1OC	0.8	4.8*	0.6	0.8	0.3	-6.0	2.4
COc1ccc(C=O)c(-c2c(-c3ccccc3OC)sc3ccccc23)c1	nt	-0.2	nt	nt	nt	-2.7	nt
COC(=O)c1[nH]c2ccccc2c1NC(=O)Oc1ccccc1	-7.4	0.3	-5.0	-7.6	-15.7	-3.9	nt
COc1ccc(C(=O)/C=C/c2ccc(O)cc2)cc1	0.5	5.0*	0.8	0.0	-9.0	-2.4	4.1
Cc1cc(CN(C)C(=O)CC2C(=O)NCCN2CC(c2ccccc2)c2ccccc2)on1 (configuration not stated)	3.0	2.1	3.0	-2.0	-1.5	-1.1	nt
COc1ccc(CCN2C(=O)CC(NNc3ccc([N+](=O)[O-])cc3)C2=O)cc1OC (configuration not stated)	-5.3	0.2	1.9	-1.0	-7.9	-3.8	nt
COc1ccccc1CCC(=O)NNC(=O)c1ccccc1	-7.6	-0.7	1.5	-2.1	-10.7	-1.9	nt
CCOC(=O)c1cccc(-c2ccc(C=O)o2)c1	2.5	3.8	-0.4	-1.3	-6.4	-11.7	nt
SMILES	ZTA counter	MsrA inhibitor	PP5 primary	PP1 counter	EBNA-1 inhibitor	bovine MsrA act	MsrA conf
Cc1nc(N2CCN(Cc3ccc4c(c3)OCO4)CC2)c2oc3ccccc3c2n1	nt	9.9*	nt	nt	nt	-3.7	0.2
O=c1oc2ccccc2c(NC(c2ccccc2)c2ccccc2)c1[N+](=O)[O-]	-1.0	62.1*	-0.2	4.0	-12.8	-14.2	55.5*
c1ccc2c(c1)CCCN2c1nc2ccccc2n2cnnc12	-1.3	12.0*	0.1	0.4	-8.0	-12.5	12.2*
COc1ccccc1/C=C/C=N/NC(=O)c1cnccn1	-2.4	7.1*	-2.8	-2.3	7.4	-4.7	5.4*
C(=N\N=C\c1cccs1)/c1cccs1	13.1	5.1*	-1.6	1.2	-10.1	-0.7	4.7*
COCCNC(=O)C1(C)CCN(C(=O)c2ccc(C(F)(F)F)nc2C)C1 (configuration not stated)	nt	1.1	nt	nt	nt	-4.7	nt
Cc1cccc(NC(=S)NC(=O)/C=C/c2ccco2)c1	-1.3	24.8*	1.6	3.1	-14.1	-4.6	1.3
O=C(CCN1C(=O)S/C(=C/c2ccccc2)C1=O)Nc1ccc(O)c(C(=O)O)c1	-1.1	6.5*	-2.5	-2.8	-6.6	-0.4	3.8
CCC1S/C(=N/N=C/c2cccs2)NC1=O (configuration not stated)	17.1	6.2*	0.4	3.6	2.8	-7.5	5.5*
Oc1cccc(/C=N/Nc2ncnc3c2ncn3Cc2ccccc2)c1	1.1	4.8*	-0.6	-2.5	1.2	-10.3	5.2*
CC(C)CC1C(=O)N(Cc2cn(Cc3ccco3)nn2)CCS(=O)(=O)N1Cc1ccc(-c2ccncc2)cc1 (configuration not stated)	nt	-0.8	nt	nt	nt	-1.4	nt
COc1ccc(C(O)c2nccn2Cc2ccccc2)cc1OC (configuration not stated)	-13.7	-0.2	1.6	-3.8	9.2	-3.0	nt
O=C1C(Nc2cccc(O)c2)=C(N2CCCCC2)C(=O)c2ccccc21	6.2	14.4*	7.9	-2.5	-1.4	-6.5	-0.1
O=C(Nc1ccc(Cl)cn1)c1ccccc1[N+](=O)[O-]	17.6	0.3	-1.7	-6.8	7.2	-3.9	nt
O=C(NCc1ccco1)/C(=C/C=C\c1ccccc1)NC(=O)c1ccc(Br)o1	-3.1	5.0*	2.8	0.7	-16.9	-6.0	4.2
CC12CN(NC(=O)c3ccccc3F)C3(C#N)CC1CCC23C (configuration not stated)	-3.9	0.9	-2.1	-6.3	3.0	-5.0	nt
Cn1c2c(c(=O)n(C)c1=O)C(C(F)(F)F)(C(F)(F)F)N=C(c1ccccc1Cl)N2	-4.3	9.1*	0.8	-1.9	-5.5	-3.3	6.7*
CCOC(=O)CSc1nc2c(sc(=S)n2-c2ccc(CC)cc2)c(=O)[nH]1	-6.0	2.9	2.9	10.4	1.4	-0.1	nt
Oc1c(Br)cc(/C=N/Nc2ccc(Cl)nn2)cc1Br	-18.1	5.9*	1.2	2.4	-11.0	-6.2	3.4
COc1cc(/C=N/NC(=O)c2cc3ccccc3[nH]2)ccc1O	-15.6	8.4*	2.5	4.9	-7.5	-0.8	5.9*
O=[N+]([O-])c1cc(Cl)ccc1N1CCCC1	-3.4	0.3	-0.5	1.3	3.2	-2.5	nt

Bioassay records: PubChem, The Scripps Research Institute Molecular Screening Center
